This note sets out measurements from PubChem BioAssay (NCATS).

Unmarked numbers belong to inactive results. Inconclusive results are not listed. A call without a number means that no potency is given here. The source made the active and inactive calls. The call rests on the fitted dose curve; in most records, active means well fitted curve in the direction sought with a large enough effect; inconclusive means small, poorly fitted or top-dose-only effect, or another doubt; inactive means no such curve, though single readings can be large; an effect the other way counts as inactive or inconclusive.

Assay [1] deals with Zika virus NS2B-NS3 protease (linked construct). As to the kind of experiment: Primary screen NINDS Rhodamine qHTS for Zika virus inhibitors (AID 1347160). Further: nearly all actives have a fitted effect of over 55% in size. In short, it runs like this: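 Purified NS2B-NS3 protease with the NS2B hydrophilic domain joined by a flexible linker (25 nM) in 10 mM Tris-HCl pH 8.0, 0.01% Tween 20, preincubated 15 min at RT with compound; Rhodamine110 peptide substrate 1.5 µM; fluorescence change over 15 min; 4-parameter Hill fit.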

Assay [2] is described as follows: qHTS to identify inhibitors of the type 1 interferon - major histocompatibility complex class I in skeletal muscle: primary screen against the NCATS Mechanism Interrogation Plate v5.0 (MIPE) Libary (AID 1347411). Further: nearly all actives have a fitted effect of over 65% in size. Further: potency means the concentration at half of the fitted maximal effect. In short, it runs like this:
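Luminescence from HiBiT-tagged endogenous HLA-B*08:01 served as the MHC class I read-out. CRISPR-engineered C25cl48 human myoblasts received 4.0 ng/ml IFN-beta plus compound for 24 hrs, with an 11-point, 1:3 series topping at 46 uM final.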
(In qHTS, concentration-response curves come from the screen itself.)

In assay [3] the target is Calcium and integrin-binding protein 1 (Homo sapiens) (UniProt Q99828). As to the kind of experiment: Primary qHTS for Identification of Calcium Integrin Binding Protein 1 (CIB1) Competitor (AID 1508620).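 Further: GST tagged CIB1 binding a fluorescein labelled alphaIIb integrin peptide tracer; top concentration of the series differs between compounds.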 Summed up:
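CIB1-GST (1 uM final) and compound incubated 15 min at room temperature before adding FITC-alphaIIb peptide tracer (100 nM final). Competition for binding read by fluorescence polarization (ex 480, em 540) after another 15 min at room temperature.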

For assay [4] the target is unchanged. In words: Confirmatory qHTS for Identification of Calcium Integrin Binding Protein 1 (CIB1) Competitor (AID 1508617). Further: nearly all actives have a fitted effect of over 65% in size. In short, it runs like this:
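FP competition: CIB1-GST (1 uM final) in 5 mM HEPES pH 7.4, 125 mM NaCl, 5 mM CaCl2, 0.01% Tween20 preincubated 15 min RT with compounds (up to 114 uM), then FITC-alphaIIb peptide (100 nM), 15 min RT; Ex 480/Em 540.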

For assay [5], the system named is Zika virus NS2B-NS3 protease (linked). In words: 384 well plate NINDS AMC confirmatory qHTS for Zika virus inhibitors (AID 1347163). Further: nearly all actives have a fitted effect of over 50% in size. Further: potency means the concentration at half of the fitted maximal effect. In short, it runs like this: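 Linked NS2B-NS3 protease (final 5 nM, 30 nM or 60 nM) was preincubated with compounds (final up to 1 mM) for ~15 minutes. Ac-VKTGKR-AMC substrate (final 30 microM) then reacted for 25 minutes at room temperature in the dark. Fluorescence (ex 355/em 460 nm) was normalized to no-enzyme and no-inhibitor controls.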

The test system of assay [6] is Zika virus NS2B-NS3 protease (linked construct). In words: 384 well plate NINDS Rhodamine confirmatory qHTS for Zika virus inhibitors (AID 1347164). Further: potency means the concentration at half of the fitted maximal effect; nearly all actives have a fitted effect of over 65% in size. Summed up:
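Compounds are incubated about 15 minutes with linked protease (5, 30 or 60 nM final). Rhodamine 110-tagged Ac-LKRR substrate (10 microM final) is added and fluorescence measured after 25 minutes.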

Assay [7] is described as follows: Vero cells viability qHTS for Zika virus inhibitors (AID 1347167). Further: potency means the concentration at half of the fitted maximal effect. In short, it runs like this: (§1)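 Compounds were tested in concentration series on cells grown in DMEM containing 4% FBS. After 24 to 48 hours, cellular ATP was measured by luminescence with CellTiter Glo.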
Assay [8] is described as follows: HepG2 cells viability qHTS for Zika virus inhibitors (AID 1347168). Further: potency means the concentration at half of the fitted maximal effect. In short, it runs like this: as §1
The nature of assay [9]: qHTS to identify inhibitors of the type 1 interferon - major histocompatibility complex class I in skeletal muscle: primary screen against the NCATS Pharmaceutical Collection (AID 1347407).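 Further: luminescence of HiBiT knocked into endogenous HLA-B as interferon-induced MHC class I level.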 In short, it runs like this: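 Cells were seeded with 4 ng/ml IFN-beta, incubated 1 h, then dosed with compounds over eight 1:5 steps up to 46 uM final. After 24 h at 37 C, HiBiT lytic reagent was added and luminescence read after 10 min lysis in the dark.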

In assay [10] the target is Protein phosphatase 1D (Homo sapiens) (UniProt O15297). As to the kind of experiment: RapidFire Mass Spectrometry qHTS Assay for Modulators of WT P53-Induced Phosphatase 1 (WIP1) (AID 1347424).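 Further: amount of dephosphorylated VEPPL-S-QETFS peptide product formed by WIP1; potency means the concentration at half of the fitted maximal effect.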 Summed up: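 10 nM WIP1 + cpd, 1 h RT; + 2 uM VEPPL-pS-QETFS, 5 min RT; stop 0.5% formic acid; labelled product standard 1 uM; RapidFire MS. Buffer 50 mM Tris pH 7.5, 30 mM MgCl2, 1 mM TCEP.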

Assay [11] in a line: Primary qHTS for inhibitors of La Crosse Virus (LACV) - induced cell death in SH-SY5Y cells (AID 1508616).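 Further: top concentration of the series differs between compounds; higher means more rescue of cells from virus-induced death.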 In short, it runs like this: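 Protection against LACV-induced cell death is scored in SH-SY5Y cells exposed to compounds and virus (0.01 MOI) for 6 days. Data normalized to virus-infected DMSO wells and virus-free DMSO wells.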
Assay [12] in a line: qHTS to identify inhibitors of the type 1 interferon - major histocompatibility complex class I in skeletal muscle: primary screen against the NCATS LOPAC collection (AID 1347405).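 Further: lytic HiBiT luminescence reporting HLA-B protein level.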 In short, it runs like this: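 Luminescence from HiBiT fused to endogenous HLA-B in CRISPR-engineered human myoblasts served as the read-out. Cells received 4.0 ng/ml IFN-beta plus compound (seven concentrations, 1:4.3 steps, highest 46 uM final) for 24 hrs before lytic detection.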

A short description of assay [13]: qHTS for inhibitors of adenylyl cyclases using a fission yeast platform: a pilot screen against the NCATS LOPAC library (AID 1347410). In short, it runs like this:
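Growth medium went into the plates first, then compounds were pinned (final up to 57 µM), then CHP2027 yeast were added. Plates were incubated overnight (18 h) at 30C in the dark, and GFP was measured by laser scanning cytometry.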

Assay [14] is described as follows: Validation qHTS assay for inhibitors of Activation Induced Cytidine Deaminase (AID): UDG Counterscreen signal (AID 1347427). In short, it runs like this:
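Counterscreen read of UDG activity (2 U/mL, 4/3x) in the FRET deamination format with AID (1 uM, 4/3x), DJC20/DJC23 substrates (250 nM, 4x), 4 h at room temperature. NaOH stop, fluorescence at 560 ex/665 em.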

Assay [15] concerns the target Single-stranded DNA cytosine deaminase (Homo sapiens) (UniProt Q9GZX7). In words: Validation qHTS assay for inhibitors of Activation Induced Cytidine Deaminase (AID): AID signal (AID 1347429). Summed up: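 Fluorescence at 540 nm excitation and 590 nm emission reports ssDNA cytosine deamination by AID, with UDG in the same well. Compound-treated reactions ran 4 hr at room temperature with DJC20/DJC23 substrate, followed by 30 min NaOH treatment.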

The target of assay [16] is Calcium and integrin-binding protein 1 (Homo sapiens) (UniProt Q99828). As to the kind of experiment: Validation qHTS for Identification of Calcium Integrin Binding protein 1 (CIB1) Competitor (AID 1508618). In short, it runs like this: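 Fluorescence polarization with 1 uM CIB1-GST and 100 nM FITC-alphaIIb peptide in HEPES pH 7.4, NaCl, 5 mM CaCl2, Tween20. Compounds at up to 114 uM final, preincubated with protein 15 min; read after 15 min more at RT.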
Calcium and integrin-binding protein 1 (Homo sapiens), sequence (Q99828 whole entry, looked up): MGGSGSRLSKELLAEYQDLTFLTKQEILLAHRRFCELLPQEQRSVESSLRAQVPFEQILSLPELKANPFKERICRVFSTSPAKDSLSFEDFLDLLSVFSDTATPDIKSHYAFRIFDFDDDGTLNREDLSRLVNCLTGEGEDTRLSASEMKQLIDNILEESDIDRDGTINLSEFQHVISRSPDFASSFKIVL

Single-stranded DNA cytosine deaminase (Homo sapiens), sequence (Q9GZX7 whole entry, looked up): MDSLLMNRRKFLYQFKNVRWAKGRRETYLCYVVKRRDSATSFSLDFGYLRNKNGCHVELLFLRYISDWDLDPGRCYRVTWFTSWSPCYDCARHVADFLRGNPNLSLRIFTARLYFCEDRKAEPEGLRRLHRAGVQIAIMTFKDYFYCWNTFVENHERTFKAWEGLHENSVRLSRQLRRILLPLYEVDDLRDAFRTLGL
Protein phosphatase 1D (Homo sapiens), sequence (O15297 whole entry, looked up): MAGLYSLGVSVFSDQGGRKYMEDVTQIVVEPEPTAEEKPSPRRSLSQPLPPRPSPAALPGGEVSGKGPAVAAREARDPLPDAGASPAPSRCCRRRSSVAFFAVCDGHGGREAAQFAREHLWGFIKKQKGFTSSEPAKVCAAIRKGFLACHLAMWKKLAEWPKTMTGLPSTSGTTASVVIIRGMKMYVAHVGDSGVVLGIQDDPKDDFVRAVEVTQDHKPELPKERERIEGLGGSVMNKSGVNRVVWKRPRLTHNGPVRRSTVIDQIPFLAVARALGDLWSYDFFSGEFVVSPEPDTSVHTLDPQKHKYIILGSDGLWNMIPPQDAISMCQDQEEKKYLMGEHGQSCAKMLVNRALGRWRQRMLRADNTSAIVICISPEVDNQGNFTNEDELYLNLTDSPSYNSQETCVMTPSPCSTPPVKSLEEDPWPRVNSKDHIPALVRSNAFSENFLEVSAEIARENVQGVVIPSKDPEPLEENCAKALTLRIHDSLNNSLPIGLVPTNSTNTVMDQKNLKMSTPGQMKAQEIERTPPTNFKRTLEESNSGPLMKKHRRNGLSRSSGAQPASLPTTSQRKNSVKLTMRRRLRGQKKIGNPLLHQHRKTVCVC

As to `Cc1c(Cn2c(C)nc3c(C(=O)O)cc(N4CCOCC4)cc32)cccc1C(F)(F)F`, the Potency result in assay [1] and in assay [2] was “inactive” throughout. The outcome in assay [3] was inactive.

For `CNc1nccc(-c2cccnc2Oc2cc(C(=O)Nc3cccc(C(F)(F)F)c3)ccc2C)n1`, the Potency entry in assay [1] is “inactive”. In addition, in assay [2], the Potency was 5.87 µM (active). Also, the outcome in assay [3] was inactive.

In the case of `COc1cccc(Nc2c(C(N)=O)cnc3c(C)cc(S(=O)(=O)c4cccc(C(=O)N(C)C)c4)cc23)c1`, the Potency entry in [1] and in assay [2] was “inactive” each time. The result in [3] was inactive.

On to `NCC(=O)Nc1ccc(-n2nc(C(F)(F)F)cc2-c2ccc3c(ccc4ccccc43)c2)cc1`, for which the Potency entry in assay [1] and in assay [2] was “inactive” in each case. Moreover, in [3], the result was inactive.

Consider `CC(C)(O)CCc1ccc(OCc2cc(-c3cccc(OC(F)F)c3)c3ncccc3c2)cc1`, for which the Potency result in assay [1] and in [4] was “inactive” in each case.

With `NC(=O)c1cccc2cn(-c3ccc([C@@H]4CCCNC4)cc3)nc12`, the Potency result in assay [1] and in assay [2] was “inactive” throughout. Besides, the result in [3] was inactive.

As for `N#CCNC(=O)c1ccc(-c2ccnc(Nc3ccc(N4CCOCC4)cc3)n2)cc1`, the Potency result in [1] was “inactive”. The Potency in assay [2] was 11.7 µM (active). For the same molecule, the outcome in assay [3] was inactive.

Turning to `Cc1cc(Nc2cc(N3CCN(C)CC3)nc(Sc3ccc(NC(=O)C4CC4)cc3)n2)n[nH]1`, the Potency result in [1] and in assay [2] was “inactive” throughout. Also, the outcome in assay [3] was inactive.

`Cc1cn2cc(C(=O)N(C)CCO)cc(N[C@@H]3CCOc4cccc(C)c43)c2n1`: the Potency entry in [1] and in assay [2] was “inactive” each time. Also, in assay [3], the result was inactive.

Turning to `NC(=O)c1c(OCc2c(F)cc(Br)cc2F)nsc1NC(=O)NCCCCN1CCCC1`, the Potency entry in [1] was “inactive”. The Potency in [2] was 33 µM (active). In assay [3], the outcome was inactive.

In the case of `CC(C)c1nn(-c2c(Cl)cccc2Cl)c2nc(Cc3ccc(OCCO)cc3)[nH]c(=O)c12`, in [1], the Potency entry was “inactive”. The Potency in assay [2] is 0.0294 µM (active). Further, the result in assay [3] was inactive.

`COc1ccc(-n2nc(C(N)=O)c3c2C(=O)N(c2ccc(N4CCCCC4=O)cc2)CC3)cc1`: the Potency result in [1] and in [2] was “inactive” each time. For the same molecule, the result in assay [3] was inactive.

On to `Cn1cc(-c2ccncc2)c(-c2ccc(OCc3ccc4ccccc4n3)cc2)n1`, for which the Potency entry in [1] is “inactive”. The outcome in assay [3] was inactive.

For `COc1cc2c(NC3CCN(C(C)C)CC3)nc(C3CCCCC3)nc2cc1OCCCN1CCCC1`, the Potency entry in [1] was “inactive”. The result in [3] was inactive.

On to `CCn1nnc2c(N3CCOCC3)nc(-c3ccc(NC(=O)Nc4ccc(C(=O)N5CCN(C)CC5)cc4)cc3)nc21`, for which, in assay [1], the Potency entry was “inactive”. Besides, in [3], the result was inactive.

On to `C=CC(=O)Nc1cccc(Oc2nc(Nc3ccc(N4CCN(C)CC4)cc3OC)ncc2Cl)c1`, for which the Potency result in assay [1] was “inactive”. Besides, the outcome in assay [3] was inactive.

Consider `COc1cc(C(=O)NS(=O)(=O)c2ccccc2C)ccc1Cc1cn(C)c2ccc(NC(=O)OC3CCCC3)cc12`, for which the Potency was 141 µM (active) in [5], 28.2 µM (active) in [6] and 15.8 µM (active) in assay [10]. In addition, the Potency entry in assay [7], in assay [8] and in [2] was “inactive” throughout. The result in [9] and in assay [11] was inactive.

For the molecule `Cn1c2cc(S(C)=O)sc2c2cnn(Cc3cccc(N)c3)c(=O)c21` (stereo not drawn), the Potency result in assay [2] is “inactive”.

Consider `COc1cc(C)c(Sc2cnc(NC(=O)c3ccc(CNC(C)C(C)C)cc3)s2)cc1C(=O)N1CCN(C(C)=O)CC1` (stereo not drawn), for which, in [1], the Potency entry was “inactive”. For the same molecule, in [3], the result was inactive.

As for `O=c1c2ccccc2nc2n1CCc1c-2[nH]c2ccccc12`, the Potency result in assay [5] and in assay [7] was “inactive” each time. The Potency in [6] is 56.2 µM (active). In addition, the result in assay [12], in assay [13], in [14], in [15], in assay [11] and in [16] was inactive. Also, in assay [3], the result was inactive.

As to `CS(=O)(=O)c1ccc(-c2cnc(N)c(C(=O)Nc3ccccc3)n2)cc1`, the Potency result in [1] was “inactive”. The outcome in assay [3] was inactive.

For `CCN1CCN(Cc2ccc(-c3cc4c(N[C@H](C)c5ccccc5)ncnc4[nH]3)cc2)CC1`, the Potency in assay [7] was 53.7 µM (active); in [8], 38 µM (active); in assay [2], 18.6 µM (active). In addition, the result in assay [3] was inactive.

As for `CN(C1CCc2c(c3ccccc3n2CC(=O)O)C1)S(=O)(=O)c1ccc(F)cc1` (stereo not drawn), the Potency result in assay [1] is “inactive”. Further, in assay [3], the outcome was inactive.

Consider `NC1(Cc2ccc(Cl)cc2)CCN(c2ncnc3[nH]ccc23)CC1`, for which the Potency entry in [1] is “inactive”. Moreover, in assay [3], the result was inactive.

Regarding `c1ccc2c(CCNc3ccc(Nc4ccncc4)cc3)c[nH]c2c1`, the Potency result in [1] was “inactive”. Besides, the outcome in assay [3] was inactive.

For the molecule `Cc1nc(N)ncc1-c1nc(N2CCOCC2)c2sc(C(C)(C)O)cc2n1`, in assay [1], the Potency entry was “inactive”. Moreover, the result in assay [3] was inactive.
